Bioassay records deposited in PubChem BioAssay by Sanford-Burnham Center for Chemical Genomics.
This is a sample that favours compounds with a hit; in the whole collection about 6.3% have one here.
TIM10 inh: growth inhibitors of isogenic TIM10 control yeast, primary screen, counter-screen for tim10-1 yeast inhibitor project, luminescence, uHTS. S. cerevisiae TIM10 strain growth, BacTiter-Glo luminescence, 24 h. inhibition, % at 10 µM. hit rate 1.4% among 330,000;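 active means inhibition of 40% or more at the single tested concentration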;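 further: wild-type TIM10 isogenic control strain grown at permissive 25 °C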
tim23-1 inh: growth inhibitors of tim23-1 mutant yeast, primary screen, luminescence, uHTS; S. cerevisiae tim23-1 growth, BacTiter-Glo luminescence, 24 h; inhibition, % at 20 µM; hit rate 1.3% among 330,000; AID 463212, 2010;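 active means growth inhibition of the mutant yeast at or above 50%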;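 further: temperature-sensitive mutant grown at 25 °C; plate controls were DMSO-treated mutant yeast for no effect and medium wells lacking yeast for full effect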
MPTP inh: mitochondrial permeability transition pore inhibitors, primary screen, biochemical, isolated mouse mitochondria, absorbance; Ca2+ swelling absorbance, 30 min; inhibition, % at 10 µM; hit rate 1.4% among 360,000;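 active means inhibition of 50% or more, scaled per plate between neutral and stimulator controls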;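 further: 0% = DMSO wells given calcium and 100% = 1 mM EGTA wells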
Mdm2 MdmX PPI: inhibitors of human Mdm2-MdmX association, primary screen, cell-based, luminescence, split luciferase, SaOS-2, uHTS; AID 485346, 2010; hit rate 3% among 330,000; inhibition, % at 8 µM; SaOS-2 split-luciferase Mdm2/MdmX complementation;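 active means inhibition of at least 50% at 8 µM in the primary screen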
tim10-1 inh: growth inhibitors of tim10-1 mutant yeast, primary screen, luminescence, uHTS; S. cerevisiae tim10-1 ts strain growth, BacTiter-Glo, 24 h; inhibition, % at 20 µM; hit rate 2.2% among 330,000;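 active means inhibition of at least 40%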;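 further: mutant grown at 25 °C; 0% = DMSO wells with yeast and 100% = wells holding no yeast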
tim23-1 conf: tim23-1 mutant yeast growth inhibitors, confirmation, luminescence, single concentration | shares compounds with tim23-1 inh | S. cerevisiae tim23-1 growth, BacTiter-Glo luminescence, 24 h | inhibition, % at 20 µM | hit rate 83% among 4,400 | AID 463218, 2010;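 active means inhibition above about 39% in either of two replicate wells at 20 µM, limit read from the data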;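 further: temperature-sensitive tim23-1 mutant grown at 25 °C; 0% = DMSO wells with yeast and 100% = medium wells without yeast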
Numbers without * were called inactive; . = no result given.

SMILES	TIM10 inh	tim23-1 inh	MPTP inh	Mdm2 MdmX PPI	tim10-1 inh	tim23-1 conf
O=C(Nc1ccc(NC(=O)C2CC2)nc1)c1cccnc1	12	53*	-2	8	-2	9
O=c1[nH]c2ccc(NC(=S)NC3CCCCC3)cc2[nH]1	-5	14	0	30	2	.
Cn1c2ccccc2c(=O)c2ccc(-c3ccc4c(c3)OCO4)cc21	4	5	0	-140	2	.
Cc1ccc(S(=O)(=O)n2ccc(OC(=O)c3cccs3)n2)cc1	32	58*	-2	10	39	57*
CCOC(=O)C1CCCN(C(=S)Nc2ccc(Nc3ccccc3)cc2)C1 (centres undefined)	20	52*	-2	-10	38	41*
COc1ccc(C(=O)NCCNc2nc3cc(C)cc(C)c3cc2C#N)nc1	.	.	4	.	.	.
Cc1nnc(SCC(=O)N2CCCCC2)n1CC1CCCO1 (centres undefined)	-9	69*	-2	17	3	14
COc1ccccc1NC(=O)COC(=O)Cn1c(C)csc1=O	.	.	0	.	.	.
O=C(NCC(c1ccco1)N1CCN(c2ccccc2)CC1)C1CCCCC1 (centres undefined)	.	.	0	.	.	.
S=C(Nc1ccc2nsnc2c1)N1CCCCCC1	19	55*	-1	-70	26	40*
Cc1cccc(-c2ccc3[nH]c4c(c3c2)CCN2C[C@@H]([C@H](C)OC(=O)Nc3ccccc3C)[C@@H](N(C)C(=O)Nc3ccccc3C)C[C@@H]42)c1	.	.	-1	.	.	.
CCc1ccc(NC(=O)/C(C#N)=C/c2ccncc2)cc1	22	74*	0	7	37	66*
CC1(C)CC(n2c(NCCO)nc3c(c2=O)C2(CCCC2)Cc2ccccc2-3)CCO1 (centres undefined)	36	52*	0	21	21	49*
CSc1nnc(C)c(/C=C/NOCc2ccc(Cl)cc2)n1	19	54*	1	25	34	72*
O=C(/C=C/[C@H]1O[C@@H](n2ccc(=O)[nH]c2=O)[C@H](O)[C@@H]1O)NC(c1ccccc1)c1ccccc1	.	.	-2	.	.	.
O=C(c1cc2ccccc2oc1=O)N(Cc1ccco1)C1CCS(=O)(=O)C1 (centres undefined)	4	94*	-8	9	6	13
CC1(C)CC(=O)C2=C(C1)c1c(ccc3ccccc13)NC2c1ccc(C(=O)O)cc1 (centres undefined)	17	28	0	1	29	.
COCCCNCCOCCOc1ccc(C)cc1Br	-12	7	-1	-3	-2	.
O=C(Nc1ccc(Cl)cc1)c1ccc2c(=O)n3c(nc2c1)CCCCC3	-1	-14	1	-17	-6	.
O=C(NC1CC1)c1ccc2nc([C@@H]3O[C@H](CO)[C@H](O)[C@H](O)[C@H]3O)[nH]c2c1	.	.	0	.	.	.
CC(NC(=O)/C=C/c1cnc2ccccc2n1)C12CC3CC(CC(C3)C1)C2 (centres undefined)	39	60*	4	29	35	50*
COc1ccc(CCn2c(C(C)C)nc3oc4ccccc4c(=O)c3c2=O)cc1	1	51*	3	4	4	41*
CCCCCCCCOC(=O)c1cc([N+](=O)[O-])c(Sc2ncnc3nc[nH]c23)c([N+](=O)[O-])c1	.	.	6	.	.	.
CC(=O)COc1cccc2ccc(/C=C/c3ccc(Br)s3)nc12	28	55*	0	15	24	45*
COc1ccc(O)c(C(=O)c2cnn(C(=O)c3cccc(N(C)C)c3)c2)c1	26	58*	0	30	2	57*
SMILES	TIM10 inh	tim23-1 inh	MPTP inh	Mdm2 MdmX PPI	tim10-1 inh	tim23-1 conf
CC1CC2OC2CC1COC(=O)C1CC2OC2CC1C (centres undefined)	.	.	1	.	.	.
COc1cc(C(CCN2CCCC2)c2c(OC)cc(OC)c3c(C)cc(=O)oc23)cc(OC)c1OC (centres undefined)	-7	1	4	15	-13	.
Cc1cc(C(=O)N2CCC2(C)C(=O)Nc2cccc3ccccc23)nn1C (centres undefined)	.	.	1	.	.	.
O=P(Cc1cccc2ccccc12)(c1ccccc1)c1ccccc1	.	.	7	.	.	.
CC(C)(C)OC(=O)N1CCC(NC(=O)c2[nH]c(C(F)(F)F)nc2-c2ccccc2)CC1	.	.	1	.	.	.
CCCNC(=O)c1cc2c(c(-c3cccc(-c4ccccc4F)c3)n1)[C@@H](CCO)N(C(=O)CC1CC1)C2	.	.	-2	.	.	.
COCCNC(=O)C1(C)CCN(C(=O)c2cc(-c3ccccc3)cs2)C1 (centres undefined)	.	.	-1	.	.	.
CC(C)COC(=O)N1CCCCC1c1cc(C(=O)NCc2ccccc2)no1 (centres undefined)	.	.	2	.	.	.
O=C(COc1ccc(Cl)cc1Cl)NCc1ccco1	-10	14	1	-36	1	.
Cn1nc(C(C)(C)C)cc1NC(=O)C1(C)CCN1C(=O)c1ccccc1CCc1ccccc1 (centres undefined)	.	.	1	.	.	.
CC(C)c1nc2c(c(=O)c3ccccc3n2C)c(=O)n1CCc1ccccc1	38	59*	16	-4	23	38
N#C/C(=C\c1ccccc1)C(=O)Nc1ccccn1	30	53*	0	-26	14	25
Cc1ccc(-c2nnc(N3CCC(C)CC3)c3ccccc23)cc1C	4	48	27	45	19	.
CN(C)c1ncnc2c1ncn2[C@H]1CN(Cc2cccs2)C[C@@H](CO)O1	.	.	-1	.	.	.
CCOC(=O)CNC(=O)c1sc2ncnc(N3CCc4ccccc4C3)c2c1C	27	51*	-2	17	35	36
Cc1ccc(-c2nnc(N3CCC(C)CC3)c3ccccc23)cc1	14	53*	-3	13	-25	69*
CCCCn1c(N)c(N(CCOC)C(=O)c2oc3c(Cl)cccc3c2C)c(=O)[nH]c1=O	.	.	-2	.	.	.
O=C1[C@H]2CCC=C[C@H]2[C@H](c2ccccc2Br)N1Cc1ccccc1	17	57*	-2	-15	31	32
O=C(O)C(=O)Nc1ncn[nH]1	.	.	-2	.	.	.
CCN(Cc1ccncc1)C(=S)Nc1ccc(Cl)cc1	-5	11	15	19	24	.
COc1ccc(N2CCN(C(=S)NC(=O)c3cccs3)CC2)c([N+](=O)[O-])c1	19	53*	10	-1	35	46*
COc1ccc(Nc2nc3ccccc3n3cnnc23)cc1Cl	12	57*	2	19	21	5
CCCCC(=O)N(C)c1c(CC)nc2c(OCC(=O)c3ccc(Cl)cc3Cl)cccn12	.	.	1	.	.	.
